Screening results: PubChem, National Center for Advancing Translational Sciences (NCATS)
Shown are actives, neighbours in structure and some others; about 18% of the full set was active somewhere.
IL-1B inflam inh: qHTS for Inhibitors of Inflammasome Signaling: IL-1-beta AlphaLISA Primary Screen; THP-1 LPS/ATP IL-1B secretion, AlphaLISA, 16 h; stronger effect = lower value; activity change, % at 57.5 µM; 360,000 compounds, 4.7% hits; in the data active means activity change below about -50%; inconclusive means mostly about -30% to -49%; further: on the % scale 0 is the no-effect control and ±100 the full control effect
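Secreted IL-1B measured by AlphaLISA bead assay after 16 h compound exposure of THP-1 cells; compounds (final up to 57.5 uM) added 1 h before LPS (250 ng/mL) and ATP (1.25 mM) stimulation; lower signal means less secretion.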
HepG2 tox: qHTS for Inhibitors of TGF-b: Cytotox Counterscreen. AID 588856, 2011. HepG2 CAGA-GFP viability, ATP luminescence, 18 h. Potency, µM (highest dose often 46.1 µM), for the others: at the highest dose activity change, negative = cytotoxicity, most hits filed as cytotoxic. 410,000 compounds, 0.76% hits; further: potency means the concentration at half of the fitted maximal effect
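HepG2 CAGA-GFP cells (1000/well, DMEM with 1% FBS) received compound, then TGF-beta at 500 pg/mL final, and were incubated 18 hours at 37 degrees C. Viability was read by CellTiter-Glo luminescence. Media-only wells were set as complete cell-killing and DMSO as no toxicity.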
TGFb inhibitor: qHTS for Inhibitors of TGF-b. Potency, µM (titrated, usually from 46.1 µM), for the others: at the top dose activity, negative = inhibition, most hits filed as inhibitors. AID 588855, 2011. 410,000 compounds, 1.2% hits. HepG2 CAGA-GFP TGF-b/SMAD3 reporter, GFP fluorescence, 18 h; TGF-beta stimulated, 500 pg/mL final; further: potency means the concentration at half of the fitted maximal effect; on the % scale 0 is the no-effect control and ±100 the full control effect; nearly all actives have a fitted effect of over 65% in size
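HEPG2 CAGA-GFP, 1000 cells/well; 2 h settle, 37 C; cpd via pin tool; TGF-b 500 pg/mL final; 18 h, 37 C; GFP imaging ex488/em500-530; %Activity normalised to -TGF-b and +DMSO controls; CRC fit, curve class.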
DT40 TDP1 CPT: qHTS for Inhibitors of human tyrosyl-DNA phosphodiesterase 1 (TDP1): qHTS in cells in presence of CPT; chicken DT40 Tdp1-/-;hTDP1 cells + 20 nM CPT, ATP luminescence, 48 h; Potency, µM (highest dose often 46.2 µM), inactives show at the highest dose activity change, negative = growth inhibition, hits mostly inhibitors; 420,000 compounds, 12% hits; further: potency means the concentration at half of the fitted maximal effect; on the % scale 0 is the no-effect control and ±100 the full control effect; nearly all actives have a fitted effect of over 55% in size
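Chicken DT40 Tdp1-/- cells complemented with human TDP1, 400 cells/well, exposed to compounds plus 20 nM camptothecin for at least 48 h at 37 C; viability read as ATP content by CellTiter-Glo luminescence.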
TDP1 cell noCPT: qHTS for Inhibitors of human tyrosyl-DNA phosphodiesterase 1 (TDP1): qHTS in cells in absence of CPT. DT40 Tdp1-/- hTDP1 cells, no CPT, ATP luminescence, 48 h. Potency, µM (top dose mostly 46.2 µM), without a hit: top-dose activity change, negative = growth inhibition, usual class: inhibitors. 420,000 compounds, 15% hits. AID 686978, 2013; further: potency means the concentration at half of the fitted maximal effect; on the % scale 0 is the no-effect control and ±100 the full control effect; nearly all actives have a fitted effect of over 55% in size
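A cellular qHTS used chicken DT40 cells lacking endogenous Tdp1 but carrying stably transfected human TDP1. Compounds were applied without camptothecin, and cell growth kinetics were judged by ATP-dependent luminescence after ≥48 hr.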
TDP1 inh: qHTS Assay for Inhibitors of Tyrosyl-DNA Phosphodiesterase (TDP1); recombinant TDP1, AlphaScreen DNA substrate cleavage; Potency, µM (highest dose often 130 µM), for inactives: top-dose activity change, negative = inhibition, hits mostly inhibitors; Tyrosyl-DNA phosphodiesterase 1 (Homo sapiens), Q9NUW8; 350,000 compounds, 0.28% hits; further: potency means the concentration at half of the fitted maximal effect; on the % scale 0 is the no-effect control and ±100 the full control effect; nearly all actives have a fitted effect of over 40% in size
Target sequence (Q9NUW8 whole entry, looked up): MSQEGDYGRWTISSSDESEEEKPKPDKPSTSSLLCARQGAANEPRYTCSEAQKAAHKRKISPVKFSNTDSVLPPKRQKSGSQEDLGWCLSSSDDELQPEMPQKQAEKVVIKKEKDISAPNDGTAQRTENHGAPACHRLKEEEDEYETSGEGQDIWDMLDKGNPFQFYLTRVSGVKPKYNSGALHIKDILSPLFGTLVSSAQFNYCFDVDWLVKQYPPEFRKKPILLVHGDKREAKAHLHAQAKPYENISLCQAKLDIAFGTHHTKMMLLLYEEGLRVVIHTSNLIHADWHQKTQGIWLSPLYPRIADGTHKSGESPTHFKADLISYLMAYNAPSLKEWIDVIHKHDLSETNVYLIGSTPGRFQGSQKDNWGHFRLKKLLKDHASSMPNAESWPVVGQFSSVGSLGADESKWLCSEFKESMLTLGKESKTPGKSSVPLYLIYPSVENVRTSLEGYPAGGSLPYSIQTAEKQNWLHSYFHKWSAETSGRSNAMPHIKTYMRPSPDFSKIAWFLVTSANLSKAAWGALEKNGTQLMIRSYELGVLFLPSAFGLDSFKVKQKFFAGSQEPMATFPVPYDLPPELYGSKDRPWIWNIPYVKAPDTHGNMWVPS
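Enzyme-compound mixtures sat 15 min at room temperature, followed by a 5 min reaction with 15 nM final substrate and 10 min with AlphaScreen beads. Recombinant human Tdp1 was used at 1 nM final.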
Starred values were filed as active, the others as inactive; ? = inconclusive; · = not tested or not shown; ! = not active in a repeat; [ ] = remark or other dose. Unless noted, the call rests on the fitted dose curve; in most records, active means well fitted curve in the direction sought with a large enough effect; inconclusive means small, poorly fitted or top-dose-only effect, or another doubt; inactive means no such curve, though single readings can be large; an effect the other way counts as inactive or inconclusive.

SMILES	IL-1B inflam inh	HepG2 tox	TGFb inhibitor	DT40 TDP1 CPT	TDP1 cell noCPT	TDP1 inh
CC(=O)c1ccc(N2CCN(c3ncnc4onc(-c5ccc(Cl)cc5)c34)CC2)cc1	·	0%	-13%	23µM*	16µM*	1%
COc1ccc([C@H]2C[C@@H](n3cc(-c4ccc(F)cc4)nn3)[C@H](O)CN2C(=O)C2CCCCC2)cc1	-20	-14%	9%	?	8.2µM*	·
CCC1(C)Cc2c(sc3nnn(Cc4ccccc4Cl)c(=O)c23)CO1 (configuration not stated)	-20	-25%	0%	?	16µM*	0%
O=c1c2ccccc2nnn1COc1cccc(Cl)c1	-19	-53%	-12%	-29%	18µM*	-10%
COC(=O)C(Cc1ccccc1)NC(=O)CCNC(=O)c1ccc(Br)cc1 (configuration not stated)	-10	-26%	?	-17%	-5%	-10%
CCCc1[nH]n(-c2nc3ccccc3s2)c(=O)c1C=NCCCOC	?	-46%	-18%	-12%	0%	·
COc1ccc(NC(=O)c2ccc(-c3c(C)noc3C)c3ccoc23)cn1	4	-28%	23%	?	?	·
CCOc1ccc2nc(N(Cc3cccnc3)C(=O)C3CCCCC3)sc2c1	·	-34%	?	?	-24%	-5%
O=C(/C=C/c1ccccc1)c1cccs1	·	·	·	6.7µM*	9.4µM*	12%
O=C(CSc1nccc(-c2cccs2)n1)Nc1ccc(F)c(Cl)c1	1	-46%	13µM*	-7%	?	0%
COc1ccc(OC)c(/C=C2\C=Cc3ccccc32)c1	·	-38%	?	?	?	·
O=C(C[C@H]1C=C[C@@H](NS(=O)(=O)c2ccccc2)[C@@H](CO)O1)NCc1ccc(Cl)c(Cl)c1	-10	·	·	?	18µM*	·
CCC1=NN(C(=O)c2ccc([N+](=O)[O-])cc2)C(O)(c2ccccc2)C1 (configuration not stated)	-24	13µM*	?	?	?	·
Cc1cc(C)cc(NC(=O)N2CCN(c3cc(-c4noc(C)n4)ccc3C)CC2)c1	·	-18%	-25%	?	?	1%
COc1cccc(N2CCN(c3ncnc4onc(-c5ccc(Cl)cc5)c34)CC2)c1	·	-3%	-15%	?	16µM*	4%
O=C(CSc1nc2ccccc2nc1N1CCCC1)Nc1ccc(F)cc1	-12	-4%	4%	?	?	·
O=c1oc2ccccc2cc1-c1cn2cc(Cc3ccc(Br)cc3)sc2n1	·	1%	3%	1.3µM*	0.58µM*	-2%
CCCCCCc1cc2cc(C(=O)Nc3ccccc3OC)c(=O)oc2cc1O	7	28%	8%	16µM*	16µM*	-2%
CCc1ccc(NC(=O)CSc2nc3ccccc3c(=O)n2CCCC(=O)N2CCCC2)cc1	20	-13%	5%	15µM*	?	0%
Cc1cc(C)cc(N(C(=O)CNC(=O)c2ccco2)C(C(=O)NC2CCCCC2)c2ccncc2)c1 (configuration not stated)	1	-1%	2%	-1%	2%	·
CN(C(=O)COC(=O)c1c2c(nc3ccccc13)/C(=C/c1cccc([N+](=O)[O-])c1)CCC2)C1CCS(=O)(=O)C1 (configuration not stated)	0	-7%	4%	3.3µM*	5.2µM*	11%
CCOc1ccc2oc(=O)cc(CN3CCN(c4cc(C)ccc4C)CC3)c2c1	·	-22%	-16%	15µM*	16µM*	0%
CCn1c(=O)c(C(=O)NCc2ccccc2)c(O)c2ccccc21	0	-7%	-8%	-20%	?	·
CCC1=NN(C(=O)COc2ccccc2)C(O)(c2ccc(Br)cc2)C1 (configuration not stated)	6	-104%	?	?	21µM*	0%
Cc1ccc(C)c2[nH]c(=O)c(C(c3nnnn3Cc3ccccc3)N3CCc4ccccc4C3)cc12 (configuration not stated)	-10	-13%	14%	21µM*	-11%	-1%
SMILES	IL-1B inflam inh	HepG2 tox	TGFb inhibitor	DT40 TDP1 CPT	TDP1 cell noCPT	TDP1 inh
COc1cccc(NC(=O)C2CCC(CNS(=O)(=O)c3csc(C(N)=O)c3)CC2)c1 (configuration not stated)	·	-26%	-15%	?	-13%	3%
O=C(Nc1ccc(Br)cc1Br)C1CC(=O)N(Cc2ccccc2)C1 (configuration not stated)	-56*	-49%	?	-19%	-26%	0%
Cc1cc(C)cc(S(=O)(=O)c2cn(C)c3cc(N4CCCC4)c(F)cc3c2=O)c1	·	-7%	-2%	-3%	5%	4%
O=C(O)c1ccc(Nc2nc(-c3ccc([N+](=O)[O-])cc3)nc3ccccc23)cc1	-2	-11%	-15%	?	?	·
COc1ccc(C(=O)CSc2nnc(CNc3ccc(C)cc3C)o2)cc1	22	-4%	-8%	?	?	3%
COc1ccccc1CN1CCNC(=O)C1=O	·	3%	-3%	-25%	-15%	-4%
CCOC(=O)c1cccc(NC(=O)c2ccc3nc(Cc4ccccc4)oc3c2)c1	·	-34%	-35%	23µM*	16µM*	-1%
CC1=NN(c2ccccc2)C(=O)/C1=C/c1cccc(C)c1	-5	3%	-25%	?	?	·
COC(=O)NC(NC(=S)Nc1ccc([N+](=O)[O-])cc1)C(Cl)(Cl)Cl (configuration not stated)	-6	-28%	?	7.3µM*	7.3µM*	10%
CCN(CC)CCn1c(=N)n(CC(O)COc2ccccc2)c2ccccc21 (configuration not stated)	-29	-9%	14%	?	18µM*	7%
COc1ccccc1C(=O)Nc1nnc(S(=O)(=O)N(C)c2ccc(Cl)cc2)s1	·	-6%	?	-15%	?	-4%
